The source of these data is PubChem BioAssay (NCATS).

Where “and” joins values, the source holds several entries; their conditions need not be identical. Equal entries are not always repeated. Results filed as inconclusive are left out. Calls of active or inactive are those of the source. Unless noted, calls follow the shape of the dose curve; as a rule, active = well fitted curve in the direction sought with a large enough effect; inconclusive = small, poorly fitted or top-dose-only effect, or another doubt; inactive = no such curve, though single readings can be large; an effect the other way counts as inactive or inconclusive.

The target of test [1] is Endonuclease 4 (Escherichia coli (strain K12)) (UniProt P0A6C1). The test is described as follows: Counterscreen for APE1 Inhibitors: qHTS Validation Assay for Inhibitors of Endonuclease IV (AID 1708). Also: potency is read from the fitted curve at half-maximal effect. The method, boiled down:
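Read-out: fluorescence rise (ex 525/em 598 nm) from incision of a TAMRA/BHQ-2 double-stranded THF abasic-site substrate (50 nM), measured kinetically; third-minus-first read difference gave reaction progress. Enzyme 2 nM.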

For test [2], the target named is Ferritin light chain (Equus caballus) (UniProt P02791). The test is described as follows: qHTS Validation Assay for Identification of Novel General Anesthetics (AID 2323). Also: potency is read from the fitted curve at half-maximal effect. The method in brief: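 Competitive displacement of profluorescent 1-aminoanthracene (1-AMA, 50% saturated solution in PBS) from 10 uM horse-spleen apoferritin. Compounds incubated 10 min at room temperature; fluorescence read at 380 nm excitation/535 nm emission, normalized to free 1-AMA and complex, fitted with four-parameter Hill equation.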
For orientation: In qHTS, concentration-response curves come from the screen itself.

Test [3] concerns the target DNA repair nuclease/redox regulator APEX1 (Homo sapiens) (UniProt P27695). The test is described as follows: qHTS Validation Assay for Inhibitors of the Human Apurinic/apyrimidinic Endonuclease 1 (APE1) (AID 1705;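 also: TAMRA fluorescence gain over two minutes as APE1 cuts a quenched THF abasic duplex; % is scaled to controls: 0 for no effect and ±100 for the full control effect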). The method in brief: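 Human APE1 was preincubated with compound for 15 min at room temperature, then 50 nM (final) THF-abasic double-stranded DNA substrate bearing 5'-TAMRA and 3'-BHQ-2 was added. Incision-driven fluorescence rise (ex 525/em 598 nm) was read kinetically.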

In test [4] the target is ATP-dependent DNA helicase Q1 (Homo sapiens) (UniProt P46063). The experiment in a line: qHTS Validation Assay for Inhibitors of RecQ-Like Dna Helicase 1 (RECQ1) (AID 2353).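 Also: plate controls were DMSO vehicle for no effect and enzyme-free control for full effect.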 The method, boiled down: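 RECQ1T1 50 nM; forked duplex (20 bp + 30-nt ss tails) 200 nM, ATP 2 mM final; pH 8.0, 2 mM MgCl2, 2.5 ug/ml poly(dI-dC); 15 min compound preincubation; discontinuous kinetic read over 2 h at RT.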

A short description of test [5]: Quantitative high throughput screen for delayed death inhibitors of the malarial parasite plastid, 48 hour incubation (AID 488752). Also: % is scaled to controls: 0 for no effect and ±100 for the full control effect; nearly all actives have a fitted effect of over 65% in size. The method, boiled down:
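Cultures: infected erythrocytes at final 2% hematocrit and 0.1% parasitemia in Albumax-supplemented RPMI. Parasites express integrated firefly luciferase. Incubation with compound lasts 48 h before luminescent detection of remaining reporter activity.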

Test [6] addresses Transient receptor potential cation channel subfamily V member 1 (Homo sapiens) (UniProt Q8NER1). The experiment in a line: HTS Assay for Compounds that Act as Enhancers of the Vanilloid Receptor 1 (AID 488979). Also: 0% is about no effect. The method in brief: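 TRPV1 cells loaded with Fluo-8 calcium dye; compound added and Ca2+ signal (ex 480/em 520 nm) followed 3 min, then capsaicin at EC20 added and read 2 more min to detect enhancement.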

Test [7] deals with Thyrotropin receptor (Homo sapiens) (UniProt P16473). The test is described as follows: qHTS Assay for Antagonists of the Thyroid Stimulating Hormone Receptor (AID 488980). Also: 0% is about no effect. The method in brief: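 HEK293 cells transfected with human TSHR, suspended in HEPES-buffered HBSS with 70 uM RO 20-1724, were treated with compounds plus TSH at EC80 (4 nM final). cAMP was measured by competitive HTRF (cryptate anti-cAMP antibody, cAMP-d2 acceptor).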

The target of test [8] is Galactokinase (Homo sapiens) (UniProt P51570). The test is described as follows: qHTS Validation Assay for Inhibitors of Human Galactokinase (GALK) (AID 493189). Also: 0% is about no effect. The method, boiled down:
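GALK (5 nM) with 35 uM ATP and 100 uM galactose in HEPES pH8.0, MgCl2, NaCl, DTT, BSA; 1 h at room temperature. Residual ATP read by Kinase-Glo Plus luminescence after 10 min.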

Test [9] is described as follows: Validation screen for small molecules that induce DNA re-replication in SW480 colon adenocarcinoma cells (AID 504364). Also: 0% is about no effect. The method in brief: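 Hoechst-stained SW480 nuclei, imaged at 405 nm excitation after 48 hr compound exposure, were counted for elevated DNA content as the re-replication signal.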
The subject of test [10] is CP192. The test is described as follows: qHTS profiling for inhibitors of Plasmodium falciparum proliferation (AID 504749). Also: nearly all actives have a fitted effect of over 60% in size. Also: potency is read from the fitted curve at half-maximal effect. As to conditions: P. falciparum in erythrocytes, SYBR Green DNA, 72 h; series mostly up to 28.7 µM. The method in brief: (§1)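 SYBR Green fluorescence (ex 485 nm, em 535 nm) reports parasite DNA after 72 h compound exposure of infected red cells at 0.3% parasitemia, 2.5% hematocrit; signal normalized to 0.29 uM artemisinin and vehicle wells.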

Test [11] deals with DFO2036. Described as above. As to conditions: P. falciparum in erythrocytes, SYBR Green DNA, 72 h; series mostly up to 28.7 µM. The method in brief:
as §1

In test [12] the test system is PC49. Described as above. As to conditions: P. falciparum in erythrocytes, SYBR Green DNA, 72 h; series mostly up to 28.7 µM. The method, boiled down:
as §1

Test [13] has as its system TAB113. The description is as above. The conditions noted are these: P. falciparum in erythrocytes, SYBR Green DNA, 72 h; series mostly up to 28.7 µM. The method in brief: as §1
The test system of test [14] is W2. The test is described as above. As to conditions: P. falciparum in erythrocytes, SYBR Green DNA, 72 h; series mostly up to 12.8 µM. The method in brief: as §1
Test [15] concerns the target Rap guanine nucleotide exchange factor 3 (Homo sapiens) (UniProt O95398). The test is described as follows: Counterscreen qHTS for agonist of cAMP-regulated guanine nucleotide exchange factor 3 (EPAC1) (AID 1645889). Also: % of control where 0% means no effect; nearly all actives have a fitted effect of over 40% in size. The method in brief:
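Rap1B–BODIPY-GDP (250 nM) with 50 uM GDP; compounds pin-transferred to 9.74 nM–152 uM final (activator) or from 7.32 nM upwards (inhibitor). Fluorescence Ex/Em 480/540 nm read at 5 and 30 min, then after adding cAMP or buffer, at room temperature.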
(A counterscreen serves to expose hits that act by an unwanted route or on another target.)

Test [16] can be described thus: NCATS anti-infectives library activity on the primary C. elegans qHTS viability assay (AID 1745855; calls by dose curve; also: potency is read from the fitted curve at half-maximal effect). The method, boiled down:
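Titration-based screen in worms: eggs hatched overnight in M9, L1 larvae fed TOP10 capsules in S medium with compound, incubated 21 °C for 7 days; fluorescent objects gated by size and intensity at days 0, 3 and 7.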

Test [17] can be described thus: Cellular Toxicity (caspase-3) Jurkat (AID 655).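 Also: cells exposed to compound for 16 h at 37 °C before reading.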 The conditions noted are these: Jurkat caspase-3 activation, luminescence, DMSO = 0%, tamoxifen = 100%; at 92.2 µM (top of the series). The method in brief: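 Jurkat cells (5000/well) in complete medium were treated with compounds for 16 hr at 37 °C, then Caspase-Glo 3/7 luminescence was read after 20 min at room temperature. Data normalized to DMSO (basal) and 100 uM tamoxifen (100%); AC50 from Hill fit.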

The target in test [18] is Androgen receptor (Homo sapiens) (UniProt P10275). The experiment in a line: qHTS assay for small molecule agonists of androgen receptor signaling (AID 588515; active = well fitted curve in the direction sought with a large enough effect in the signal ratio, with a control signal flat; the % refers to the signal ratio; also: % is scaled to controls: 0 for no effect and ±100 for the full control effect). The conditions noted are these: AR-UAS-bla HEK293, beta-lactamase ratio, agonist 16 h; stronger effect = higher value. The method in brief:
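Stimulation of an AR-responsive β-lactamase reporter in GripTite HEK293 cells was measured after 16 h compound exposure at 37 °C, via CCF4 fluorescence after 2 h RT. EC50 from Hill fits, normalized to R1881 at 30 nM.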

Test [19] is described as follows: qHTS assay for small molecule activators of the nuclear factor-kappa B (NF-kB) signaling pathway (AID 651749; active = well fitted activation curve with a large enough effect in the signal ratio; the % refers to the signal ratio; also: % of control where 0% means no effect). The conditions noted are these: NF-kB-bla ME-180 cells, beta-lactamase FRET ratio, 16 h; activation: stronger effect = higher value. The method, boiled down: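 NF-kB-bla ME-180 cells, 2,000/well; 23 nL compound or DMSO pinned; 16 hr, 37C/5% CO2; beta-lactamase FRET read-out.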

Test [20] can be described thus: qHTS drug screen for cell cycle checkpoint inhibitors in PARPi-resistant BRCA-mutant ovarian cancer cell lines. (AID 1963452; calls by dose curve). As to conditions: PEO1/OlaR viability, CellTiter-Glo luminescence, 96 h, stronger effect = lower value. The method in brief: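 PEO1, PEO4 and PEO1/OlaR ovarian cancer cells, 600 per well, exposed 96 h at 37C to a dilution series. Viability read by CellTiter-Glo luminescence, normalized to DMSO and empty wells; activity summarized as Z-AUC.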

Androgen receptor (Homo sapiens), sequence (P10275 whole entry, looked up): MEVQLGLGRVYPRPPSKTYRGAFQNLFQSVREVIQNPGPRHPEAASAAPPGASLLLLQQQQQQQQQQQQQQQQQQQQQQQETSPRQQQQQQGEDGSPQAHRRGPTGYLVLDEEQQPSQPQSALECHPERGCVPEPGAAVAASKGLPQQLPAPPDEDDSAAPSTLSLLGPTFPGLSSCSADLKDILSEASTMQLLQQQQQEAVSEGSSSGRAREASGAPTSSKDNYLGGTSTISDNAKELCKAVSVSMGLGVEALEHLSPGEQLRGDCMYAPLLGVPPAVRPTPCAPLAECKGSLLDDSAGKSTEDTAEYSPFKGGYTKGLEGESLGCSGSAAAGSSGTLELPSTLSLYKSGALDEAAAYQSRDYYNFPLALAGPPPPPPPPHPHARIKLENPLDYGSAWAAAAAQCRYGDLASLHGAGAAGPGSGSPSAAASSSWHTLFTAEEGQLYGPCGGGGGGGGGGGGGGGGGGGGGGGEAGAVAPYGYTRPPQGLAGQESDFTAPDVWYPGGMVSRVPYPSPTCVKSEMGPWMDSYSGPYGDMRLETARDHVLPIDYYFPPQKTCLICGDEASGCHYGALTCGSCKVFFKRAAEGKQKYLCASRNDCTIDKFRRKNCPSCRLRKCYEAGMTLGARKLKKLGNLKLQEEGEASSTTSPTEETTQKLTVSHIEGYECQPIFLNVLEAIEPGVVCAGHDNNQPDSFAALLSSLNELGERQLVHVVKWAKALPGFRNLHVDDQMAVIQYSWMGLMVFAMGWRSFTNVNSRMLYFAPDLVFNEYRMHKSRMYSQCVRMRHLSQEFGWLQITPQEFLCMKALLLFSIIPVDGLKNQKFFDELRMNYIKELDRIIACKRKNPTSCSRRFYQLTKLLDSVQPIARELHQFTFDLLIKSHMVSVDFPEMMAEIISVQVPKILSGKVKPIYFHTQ
ATP-dependent DNA helicase Q1 (Homo sapiens), sequence (P46063 whole entry, looked up): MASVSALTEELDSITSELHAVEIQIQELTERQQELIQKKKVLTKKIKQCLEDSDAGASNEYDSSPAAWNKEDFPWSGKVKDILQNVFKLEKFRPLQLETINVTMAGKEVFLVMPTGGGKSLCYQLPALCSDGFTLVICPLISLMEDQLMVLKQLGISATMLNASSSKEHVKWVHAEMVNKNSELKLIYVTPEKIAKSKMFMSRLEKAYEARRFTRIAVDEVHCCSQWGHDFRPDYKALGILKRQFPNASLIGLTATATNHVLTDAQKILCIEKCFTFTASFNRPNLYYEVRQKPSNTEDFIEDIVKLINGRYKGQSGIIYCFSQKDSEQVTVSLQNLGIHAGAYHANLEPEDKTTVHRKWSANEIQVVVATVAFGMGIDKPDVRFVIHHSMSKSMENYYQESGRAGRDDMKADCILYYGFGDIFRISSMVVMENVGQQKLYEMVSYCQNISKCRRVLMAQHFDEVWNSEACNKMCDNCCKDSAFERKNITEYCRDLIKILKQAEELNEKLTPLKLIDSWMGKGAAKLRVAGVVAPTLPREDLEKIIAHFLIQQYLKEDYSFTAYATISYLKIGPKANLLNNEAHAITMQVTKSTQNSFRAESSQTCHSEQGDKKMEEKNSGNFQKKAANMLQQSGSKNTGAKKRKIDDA
Transient receptor potential cation channel subfamily V member 1 (Homo sapiens), sequence (Q8NER1 whole entry, looked up): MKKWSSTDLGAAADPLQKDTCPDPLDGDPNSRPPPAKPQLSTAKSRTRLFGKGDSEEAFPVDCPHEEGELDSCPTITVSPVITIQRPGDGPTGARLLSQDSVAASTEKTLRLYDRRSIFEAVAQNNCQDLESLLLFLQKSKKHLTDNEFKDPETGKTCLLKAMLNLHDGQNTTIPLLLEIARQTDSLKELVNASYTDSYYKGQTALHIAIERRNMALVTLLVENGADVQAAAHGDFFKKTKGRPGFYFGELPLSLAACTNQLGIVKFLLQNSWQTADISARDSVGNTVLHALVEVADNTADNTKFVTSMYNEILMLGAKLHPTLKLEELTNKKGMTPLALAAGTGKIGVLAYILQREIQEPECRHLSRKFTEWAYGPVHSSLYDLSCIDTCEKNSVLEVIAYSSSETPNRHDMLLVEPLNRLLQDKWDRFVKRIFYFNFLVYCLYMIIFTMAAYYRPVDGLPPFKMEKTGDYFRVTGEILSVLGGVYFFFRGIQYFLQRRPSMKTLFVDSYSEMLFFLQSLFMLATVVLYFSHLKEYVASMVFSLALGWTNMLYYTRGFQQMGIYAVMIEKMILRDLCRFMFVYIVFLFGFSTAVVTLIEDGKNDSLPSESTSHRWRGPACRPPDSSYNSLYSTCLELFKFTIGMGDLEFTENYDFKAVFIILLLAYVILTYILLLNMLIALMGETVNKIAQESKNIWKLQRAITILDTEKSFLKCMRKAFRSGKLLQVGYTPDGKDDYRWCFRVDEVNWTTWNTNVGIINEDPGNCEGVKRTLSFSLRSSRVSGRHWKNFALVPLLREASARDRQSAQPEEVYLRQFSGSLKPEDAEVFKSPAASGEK
Galactokinase (Homo sapiens), sequence (P51570 whole entry, looked up): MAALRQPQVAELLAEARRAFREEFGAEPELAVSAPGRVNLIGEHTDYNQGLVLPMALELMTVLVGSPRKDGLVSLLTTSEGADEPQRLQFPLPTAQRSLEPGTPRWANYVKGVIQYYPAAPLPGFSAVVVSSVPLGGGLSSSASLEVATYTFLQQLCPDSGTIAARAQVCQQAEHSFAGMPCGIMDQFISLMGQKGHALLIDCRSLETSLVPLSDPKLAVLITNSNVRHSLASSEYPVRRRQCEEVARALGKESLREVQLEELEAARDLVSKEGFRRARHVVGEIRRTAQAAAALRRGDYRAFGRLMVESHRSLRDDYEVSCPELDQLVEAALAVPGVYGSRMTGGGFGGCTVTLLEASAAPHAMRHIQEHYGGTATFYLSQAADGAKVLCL
DNA repair nuclease/redox regulator APEX1 (Homo sapiens), sequence (P27695 whole entry, looked up): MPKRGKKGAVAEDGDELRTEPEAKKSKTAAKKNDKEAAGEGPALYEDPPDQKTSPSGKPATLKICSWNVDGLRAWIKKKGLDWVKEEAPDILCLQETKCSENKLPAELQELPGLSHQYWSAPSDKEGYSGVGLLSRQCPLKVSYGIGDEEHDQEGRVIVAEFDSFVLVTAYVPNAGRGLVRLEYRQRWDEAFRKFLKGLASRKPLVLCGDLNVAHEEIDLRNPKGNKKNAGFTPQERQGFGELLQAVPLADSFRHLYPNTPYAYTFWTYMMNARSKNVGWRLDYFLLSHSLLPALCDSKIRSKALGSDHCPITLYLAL
Thyrotropin receptor (Homo sapiens), sequence (P16473 whole entry, looked up): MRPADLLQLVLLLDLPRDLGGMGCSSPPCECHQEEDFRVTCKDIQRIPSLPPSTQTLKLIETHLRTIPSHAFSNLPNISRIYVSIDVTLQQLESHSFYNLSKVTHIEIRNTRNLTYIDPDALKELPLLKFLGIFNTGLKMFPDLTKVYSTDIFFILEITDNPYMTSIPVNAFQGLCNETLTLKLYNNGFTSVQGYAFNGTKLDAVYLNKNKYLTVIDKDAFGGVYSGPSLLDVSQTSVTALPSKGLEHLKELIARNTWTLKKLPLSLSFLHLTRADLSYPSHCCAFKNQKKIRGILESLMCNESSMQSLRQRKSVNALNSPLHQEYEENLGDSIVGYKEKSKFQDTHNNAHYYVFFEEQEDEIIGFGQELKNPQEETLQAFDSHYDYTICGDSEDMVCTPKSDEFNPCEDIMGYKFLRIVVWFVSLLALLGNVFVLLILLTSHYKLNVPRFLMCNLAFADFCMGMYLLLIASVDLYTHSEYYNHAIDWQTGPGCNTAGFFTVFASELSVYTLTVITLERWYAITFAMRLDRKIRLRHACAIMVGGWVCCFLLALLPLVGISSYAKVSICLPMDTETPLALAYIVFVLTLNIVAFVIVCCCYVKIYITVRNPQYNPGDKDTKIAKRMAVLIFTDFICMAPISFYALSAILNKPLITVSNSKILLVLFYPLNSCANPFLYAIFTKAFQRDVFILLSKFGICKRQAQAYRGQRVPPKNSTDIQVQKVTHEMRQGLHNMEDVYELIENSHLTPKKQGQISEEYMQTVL
Ferritin light chain (Equus caballus), sequence (P02791 2-175 limits assumed): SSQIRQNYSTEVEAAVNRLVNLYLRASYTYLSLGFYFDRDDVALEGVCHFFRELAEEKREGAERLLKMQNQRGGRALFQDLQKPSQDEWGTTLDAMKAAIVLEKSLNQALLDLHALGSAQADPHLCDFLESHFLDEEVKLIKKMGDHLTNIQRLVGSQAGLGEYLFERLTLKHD

On to `N.N.N.N.N.N.N.N.N.N.N.N.N.N.O.O.[Cl-].[Cl-].[Cl-].[Cl-].[Cl-].[Cl-].[Ru].[Ru].[Ru]`, for which the Potency was 28.2 µM (active) in test [1] and 25.1 µM (active) in test [2].

On to `C[C@]12CC[C@@H](O)CC1CCC1C2CC[C@]2(C)C(=O)CC[C@@H]12` (stereo partly specified), for which the Potency entry in test [3], in test [1] and in test [5] was “inactive” throughout. The result in test [4], in [6], in [7], in [8] and in test [9] was inactive.

In the case of `C[C@]12CC[C@H](OS(=O)(=O)O)CC1=CCC1C2CC[C@]2(C)C(=O)CC[C@@H]12` (stereo partly specified), the Potency entry in [3], in [2], in [5], in test [10], in [11] and in test [12] was “inactive” each time. Further, the Potency entry in [13] and in test [14] was “inactive” each time. Besides, the outcome in [4], in test [6], in test [7], in [8] and in [9] was inactive.

With `c1ccc(C(c2ccccc2)c2cccnc2)cc1`, in test [15], the Potency result is “inactive”.

`CN1CCN2c3ccc(N)cc3CC3(C(=O)NC(=O)NC3=O)C2C1` (stereo unspecified): in test [15], the Potency entry was “inactive”.

For `O=C(c1cc(-c2ccc(Cl)cc2)n(-c2ccc(Cl)cc2Cl)n1)N1CCOCC1`, in test [15], the Potency entry is “inactive”.

For `[Hg+][c]1ccccc1`, the Potency was 8.16 µM (active) in [16], 12 µM (active) in test [10], 3.55 µM (active) in [12] and 12 µM (active) in test [14]. Besides, the Potency entry in test [11] and in test [13] was “inactive” throughout.

For the compound `CC[C@H]1CN2CCc3cc(OC)c(OC)cc3[C@@H]2C[C@@H]1C[C@H]1NCCc2cc(O)c(OC)cc21`, the Potency entry in [16] was “inactive”.

Take `COC(=O)C[C@@](O)(CCC(C)(C)O)C(=O)O[C@@H]1C(OC)=C[C@]23CCCN2CCc2cc4c(cc2[C@@H]13)OCO4`: the Potency entry in test [16] was “inactive”.

`COC1=CC(=O)OC(CCc2ccccc2)C1` (stereo unspecified): the caspase-3 activation in test [17] was 0.972% (inactive). Moreover, the activation in [18] was -22.1% (inactive); in [19] it was -1.07% (inactive).

In the case of `Cc1ccc([N+](=O)[O-])cc1C`, in [19], the activation was 0.21% (inactive) and 0.188% (inactive).

On to `C=C(C)C#N`, for which the caspase-3 activation in test [17] is 1.57% (inactive).

With `NC(=S)Nc1ccccc1`, the caspase-3 activation in [17] was 1.95% (inactive) and -1.01% (inactive).

For the compound `CN1[C@@H]2CC(O)C[C@H]1[C@@H]1O[C@@H]12` (stereo partly specified), the values for the Z-AUC in test [20], in test [20] (measured here: PEO1 parental Z-AUC) and in [20] (measured here: PEO4 Z-AUC) were 0.552 (inactive), 0.772 and 1.01, respectively.

For the compound `c1ccc2c(c1)CCCC2`, the activation in test [18] is -2.87% (inactive); in test [19], -0.796% (inactive).

On to `CCSC(=O)Cl`, for which the activation in test [18] was 5.7% (inactive).
